# Only some compounds are listed: those with a hit (about 2.2% of all), similar ones and a draw of the others.
# CCT modulator – cytosolic chaperonin activity modulation. 0.3% of 360,000 active. purified chaperonin ATPase assay, HTRF ADP detection, 30 min. AID 651819. activity change, % (test concentration not listed), hits read low; in the data active = activity change below about -30%
#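 We incubate TRiC, 40 or 20 nM final, with library compounds at 76 uM and 10 uM ATP for 30 min at 37 °C. ADP formed is detected with Transcreener HTRF reagents after 30 min at room temperature.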
# uPA surface inh – inhibitors of cell surface uPA generation; cell surface uPA generation assay, qHTS; Potency, µM (series often up to 38.3 µM), hits mostly inhibitors; 0.31% of 330,000 active; active = well fitted inhibition curve with a large enough effect; inconclusive = small, poorly fitted or top-dose-only effect; inactive = no such curve, though single readings can be large or run the other way; tested in mouse RAW 264.7 cells; note: nearly all actives have a fitted effect of over 55% in size
# GLP-1R agonist – GLP-1 receptor (human) agonism; P43220; HEK293 GLP-1R CRE-luciferase, luminescence, 4-6 h; cells express a hypersensitive GLP-1R form; Potency, µM (highest dose often 45.6 µM), hits mostly activators; 0.007% of 380,000 active; AID 624172
# Target sequence (P43220 whole entry, looked up): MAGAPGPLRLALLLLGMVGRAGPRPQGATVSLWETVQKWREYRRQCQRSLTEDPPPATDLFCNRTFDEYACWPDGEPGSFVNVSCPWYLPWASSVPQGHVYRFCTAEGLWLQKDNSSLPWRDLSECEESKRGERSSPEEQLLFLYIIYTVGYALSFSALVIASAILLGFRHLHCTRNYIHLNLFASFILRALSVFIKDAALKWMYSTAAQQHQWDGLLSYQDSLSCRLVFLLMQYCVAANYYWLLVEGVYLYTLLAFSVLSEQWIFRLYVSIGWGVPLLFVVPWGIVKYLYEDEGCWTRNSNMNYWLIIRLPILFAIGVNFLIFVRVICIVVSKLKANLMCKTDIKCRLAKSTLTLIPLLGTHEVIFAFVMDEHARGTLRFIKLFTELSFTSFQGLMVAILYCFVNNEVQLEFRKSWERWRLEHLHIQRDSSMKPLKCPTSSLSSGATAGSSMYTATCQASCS
# GLP1R inv ag – GLP-1 receptor (human) inverse agonism; 1.6% of 410,000 active; AID 624417; Potency, µM (top dose mostly 38.3 µM), most hits filed as inhibitors; HEK293 GLP-1R CRE-luciferase, luminescence, 24 h; GLP-1R form is constitutively active; note: nearly all actives have a fitted effect of over 55% in size
#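 Inverse agonism was detected as reduced cAMP-driven luciferase luminescence after 24 h compound treatment. The cells were HEK293 clones expressing constitutively active human GLP-1R with the reporter. Reporter-only and GPR119 cell lines served as counterscreen controls.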
# GLP1R cytotox – cytotoxicity in counter-screen for GLP-1R inverse agonists; HEK293 cAMP-luciferase reporter cells, luminescence, 24 h; Potency, µM (series often up to 38.3 µM), usual class: inhibitors; 0.13% of 410,000 active;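 note: loss of luciferase light is scored as toxicity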
#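 Luminescence readout: signal drop marks cytotoxicity. Plated cells grew 12 h at 37 °C, 5% CO2, received 23 nL compound for 24 h, then got luciferase reagent, read after 12 min at RT.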
# MmCpn inh – M. maripaludis TRiC chaperonin inhibition | AID 504842 | Potency, µM (doses to about 76.9 µM), usual class: inhibitors | purified Mm-Cpn ATPase, ADP Transcreener TR-FRET | 0.031% of 330,000 active; note: nearly all actives have a fitted effect of over 80% in size
#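 TR-FRET (320 nm excitation; 590 and 665 nm emission) reports ADP made from 10 uM ATP by 25 nM enzyme; compounds were preincubated 10 min, reaction run 30 min, both at 37°C.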
# Numbers stand for hits; – = inactive; ? = inconclusive; · = no result given; [ ] = another dose, or the depositor's remark. Unless noted, calls come from the whole dose curve; as a rule, active = well fitted curve in the direction sought with a large enough effect; inconclusive = small, poorly fitted or top-dose-only effect, or another doubt; inactive = no such curve, though single readings can be large; an effect the other way counts as inactive or inconclusive.
SMILES,CCT modulator,uPA surface inh,GLP-1R agonist,GLP1R inv ag,GLP1R cytotox,MmCpn inh
Cc1cc(NCCCN2CCOCC2)n2nc(C)c(-c3ccccc3)c2n1,–,–,–,4.5µM,–,–
O=C(Nc1cc(C(F)(F)F)ccc1Cl)C(Sc1ccccn1)c1ccccc1 (stereo not drawn),–,–,–,8.9µM,–,–
CC(Oc1ccc(Cl)cc1Cl)C(=O)NC(=S)N1CCc2ccccc21 (stereo not drawn),–,–,–,10µM,?,–
Cn1nc(C(=O)Nc2ccc(F)c(Cl)c2)c2c1-c1ccccc1S(=O)(=O)C2,·,·,·,–,–,·
CC(C)c1ccc(CN2CCN(C(=O)CCl)CC2)cc1,–,3.55µM,–,5.62µM,?,–
CCOC(=O)C1=C(CN2CCN(c3ccc(Cl)cc3)CC2)NC(=O)NC1c1ccc(OC)cc1 (stereo not drawn),·,·,·,–,–,·
CN1CCN(S(=O)(=O)c2cccc(C(=O)N(C)Cc3cccs3)c2)CC1,–,–,–,–,–,–
Fc1ccc(C2CC(c3ccco3)=NN2c2ccccc2)cc1 (stereo not drawn),–,–,–,6.3µM,–,–
O=C(NCc1ccccc1CN1CCCC1)C1CCN(S(=O)(=O)c2ccc(F)c(F)c2)CC1,–,–,–,?,–,–
Cc1ccc(S(=O)(=O)N(CC(O)Cn2c3ccccc3c3ccccc32)c2cccc(C(=O)NCCO)c2)cc1 (stereo not drawn),·,·,–,13µM,–,·
Cc1cc(C)nc(SCC(=O)c2ccc(F)cc2)n1,–,–,–,–,–,–
CCOc1cc(S(=O)(=O)NC2CC(C)(C)NC(C)(C)C2)ccc1Cl,–,–,–,11µM,–,–
Cc1nc(NC(=O)C(Cl)Cl)sc1C(=O)N(C)C,–,–,–,–,–,–
Cc1cccn2c(=O)cc(CSc3nnc(NC(=O)COc4ccccc4)s3)nc12,·,·,·,–,–,–
Cc1cccc(N2CCN(c3ncnc4c3nc3n4CCCCC3)CC2)c1C,·,·,–,–,–,·
COc1ccc(-c2cc(C(F)(F)F)nc(SCC(=O)NCc3ccc(Cl)cc3)n2)cc1,·,·,·,–,–,·
Cc1ccc(CN2C(=O)CN(C3CCC(C)CC3)C(=O)C2c2ccc(F)cc2)cc1 (stereo not drawn),·,·,·,–,–,·
CC(C)NCC(O)Cn1c2c(c3ccccc31)CCc1c-2cnn1-c1ccccc1 (stereo not drawn),–,–,–,10µM,?,–
OC(COc1ccccc1)CN1CCN(C(c2ccccc2)c2ccccc2)CC1 (stereo not drawn),–,–,–,?,–,–
CCOc1ccc(NC(=O)C(C)n2c(=O)cc(-c3ccccc3)c3c(C)nn(C)c32)cc1 (stereo not drawn),·,·,·,–,–,·
O=C(NC12CC3CC(CC(C3)C1)C2)N1CCN(c2ccccc2)CC1,–,–,–,?,–,–
O=C(Cc1ccc(-c2ccccc2)cc1)NCCS(=O)(=O)N1CCN(c2ccccc2)CC1,·,·,·,–,–,·
O=C(/C=C/c1ccccc1)Nc1ccc(Br)cn1,–,1.6µM,–,–,?,–
Oc1ccccc1N=N/C(=N/Nc1ccccc1O)c1ccccc1,–,–,–,–,–,–
COc1cccc(NC(=S)N2CCN(C/C=C/c3ccccc3)CC2)c1,–,·,–,5.6µM,–,–
SMILES,CCT modulator,uPA surface inh,GLP-1R agonist,GLP1R inv ag,GLP1R cytotox,MmCpn inh
c1ccc2cc(CSCc3nc4ccccc4[nH]3)ccc2c1,–,–,–,10µM,?,–
Cc1onc(-c2ccccc2)c1C(=O)N[C@@H]1C(=O)N2[C@@H](C(=O)O)C(C)(C)S[C@@H]12,·,·,–,·,·,·
NC(N)=N/N=C/c1cccc([N+](=O)[O-])c1O,–,–,–,–,–,–
Cc1c(C(=O)N(Cc2ccc(N(C)C)cc2)CC2CCCO2)oc2ccccc12 (stereo not drawn),–,–,–,10µM,–,–
COc1ccc(OCC(O)Cn2c(NCCO)nc3c2c(=O)n(C)c(=O)n3C)cc1 (stereo not drawn),·,·,·,–,–,·
O=C(Nc1ccccc1)/C(=C/c1cccc(Br)c1)NC(=O)c1ccco1,–,–,–,–,–,–
O=C(Nc1ccc(Br)cc1)c1cc(S(=O)(=O)NC2CCCC2)ccc1F,·,·,·,?,–,·
O=C(NCC(c1cccs1)N1CCOCC1)c1cn(-c2ccccc2)nc1-c1ccc(Cl)cc1 (stereo not drawn),–,–,–,–,–,–
CCOC(=O)C(=O)Nc1ccc(Oc2ccccc2)cc1,–,–,–,–,–,–[15.4 µM]
COCCCn1c(-c2ccc(S(=O)(=O)N3CCOCC3)cc2)csc1=Nc1ccccc1,–,–,–,–,–,–
COc1ccc(NC(=O)/C(Cl)=C(/Cl)S(=O)Cc2ccccc2)cn1 (stereo not drawn),–,–,–,–,2.8µM,–
CCCCc1ccc(NC(=O)CSc2nc3ccccc3nc2N2CCOCC2)cc1,·,·,·,–,–,·
Cc1cc(OCC(=O)OCC(=O)NCc2cccs2)ccc1Cl,-32.9,–,–,–,–,–
CCN(CC)c1ccc(NC(=O)Cn2cc3c(n2)CCCC3)c(C)c1,·,·,·,–,–,·
CCOc1ccc(CNC(=O)C2CCN(c3nc4ccccc4nc3C(F)(F)F)CC2)cc1OC,·,·,·,–,–,·
CCc1ccc(C(=O)CSc2nc(-c3ccccc3)nc3c2CCCC3)cc1,·,·,–,–,–,·
CC(=O)N1c2ccc(S(=O)(=O)NCc3ccc(Cl)cc3)cc2CC1C (stereo not drawn),·,·,·,–,–,·
CCN(CC)c1nc(-c2ccccc2)ncc1S(=O)(=O)c1ccc(C)cc1,–,–,–,?,–,–
Cc1ccc(-n2nnnc2SCC(=O)NC2CCCc3ccccc32)cc1 (stereo not drawn),–,–,–,10µM,–,–
Cc1ccc(C(C[N+](=O)[O-])c2c(N)n(C)c(=O)n(C)c2=O)cc1 (stereo not drawn),–,10µM,–,–,–,–
N/C(Cc1cccc2ccccc12)=N\OC(=O)c1ccccc1F,–,–,–,–,–,–
COCCCNC(=O)c1c(NC(=O)Cc2coc3c(C)c(C)ccc23)sc2c1CCCC2,·,·,·,–,–,·
Cc1ccc(S(=O)(=O)Nc2ccccc2N2CCCCC2)cc1,–,?,–,2.8µM,–,–
CN1CCCN(C(=O)c2cc(-c3cccc4ccccc34)nc3ccccc23)CC1,–,–,–,7.94µM,–,–
C=CCOc1c(Br)cc(CNc2ccc(NC(=O)CCC)cc2)cc1OCC,–,–,–,8.9µM,–,–
CCCc1ccc(-c2cc(C(=O)N3CCN(c4ccccn4)CC3)c3ccccc3n2)cc1,–,7.08µM,–,3.16µM,–,–
Cc1ccc(C(=O)N(CCc2ccccc2)Cc2ccccc2)cc1S(=O)(=O)N1CCOCC1,–,–,–,10µM,–,·
